Reference: the supplement of paper PMC8007513
Where a name gives a salt, the structure may show the parent alone. ± gives the standard error. In all, about 1,300 compounds went through this assay and about 130 (10%) showed an effect of 50% or more. What follows is part of a selection rich in strong results, with near analogues and random picks from the rest.

Tested on: Trichoderma virens ATCC 9645
Assay: growth yield (OD600) with compound + IPBC relative to untreated control; higher = less growth inhibition
Conditions: compound concentration: 100 uM, IPBC concentration: 200 ng/ml
Procedure, shortened: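 Spores of Trichoderma virens ATCC 9645, taken from potato dextrose agar plates grown for 7 days, were suspended at 15,000 spores ml^−1 in potato dextrose broth. In 96-well plates, 100 μl aliquots held library compounds at 100 μM final, either alone or together with a biocide at 200 ng ml^−1, and were grown at 30 °C. A BioTek EL800 read OD600 at 40 h and 72 h. Growth values are given relative to the control lacking both agents and are means of duplicate screens.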

Compound	growth yield (40 h) [%]	growth yield (72 h) [%]
CCOC(=O)N1CCC(=C2c3ccc(Cl)cc3CCc3cccnc32)CC1 [Loratadine] + CCCCNC(=O)OCC#CI [3-iodo-2-propynyl butylcarbamate (IPBC)]	17.3 ± 4	58.7 ± 2.5
COc1cccc(OC)c1C(=O)N[C@@H]1C(=O)N2[C@@H]1SC(C)(C)[C@@H]2C(=O)O [Methicillin sodium] + CCCCNC(=O)OCC#CI [3-iodo-2-propynyl butylcarbamate (IPBC)]	89.3	90.7 ± 2
C[N+]1(C)CCOC(O)(c2ccc(-c3ccc(C4(O)C[N+](C)(C)CCO4)cc3)cc2)C1 (stereo not given) [Hemicholinium bromide] + CCCCNC(=O)OCC#CI [3-iodo-2-propynyl butylcarbamate (IPBC)]	19.1 ± 0.64	69.4 ± 1.5
COc1cc(NS(=O)(=O)c2ccc(N)cc2)nc(OC)n1 [Sulfadimethoxine] + CCCCNC(=O)OCC#CI [3-iodo-2-propynyl butylcarbamate (IPBC)]	116.3 ± 0.95	114 ± 1.6
COc1ccc(C(=O)c2ccccc2O)c(O)c1 [Dioxybenzone] + CCCCNC(=O)OCC#CI [3-iodo-2-propynyl butylcarbamate (IPBC)]	23.67 ± 0.16	48.35 ± 0.1
CCCCC1(COC(=O)CCC(=O)O)C(=O)N(c2ccccc2)N(c2ccccc2)C1=O [Suxibuzone] + CCCCNC(=O)OCC#CI [3-iodo-2-propynyl butylcarbamate (IPBC)]	89.4 ± 2.7	92.71 ± 0.84
CC(=O)[C@@]1(O)CC[C@H]2[C@@H]3C[C@H](C)C4=CC(=O)C=C[C@]4(C)[C@@]3(F)[C@@H](O)C[C@@]21C [Fluorometholone] + CCCCNC(=O)OCC#CI [3-iodo-2-propynyl butylcarbamate (IPBC)]	91.3 ± 9.1	88.7 ± 5
COc1ccc(C(=O)CC(=O)c2ccc(C(C)(C)C)cc2)cc1 [Avobenzone] + CCCCNC(=O)OCC#CI [3-iodo-2-propynyl butylcarbamate (IPBC)]	67.83 ± 0.16	71.84 ± 0.1
Nc1ccc(C(=O)O)c(O)c1 [4-aminosalicylic acid] + CCCCNC(=O)OCC#CI [3-iodo-2-propynyl butylcarbamate (IPBC)]	87.36 ± 0.32	94.18 ± 0.42
Nc1nc(=O)n([C@@H]2CS[C@H](CO)O2)cc1F [(-)-Emtricitabine] + CCCCNC(=O)OCC#CI [3-iodo-2-propynyl butylcarbamate (IPBC)]	81.33 ± 0.64	87.5 ± 1.1
CN(C)[C@@H]1C(O)=C(C(N)=O)C(=O)[C@@]2(O)C(O)=C3C(=O)c4c(O)ccc(Cl)c4[C@@](C)(O)[C@H]3C[C@@H]12 [Chlortetracycline hydrochloride] + CCCCNC(=O)OCC#CI [3-iodo-2-propynyl butylcarbamate (IPBC)]	77.2 ± 0.64	84.3 ± 2.1
CC(=O)S[C@@H]1CC2=CC(=O)CC[C@]2(C)[C@H]2CC[C@@]3(C)[C@@H](CC[C@@]34CCC(=O)O4)[C@H]12 [Spironolactone] + CCCCNC(=O)OCC#CI [3-iodo-2-propynyl butylcarbamate (IPBC)]	85.3 ± 9.1	91.1 ± 7
CN1C(C(=O)Nc2ccccn2)=C(O)c2sccc2S1(=O)=O [Tenoxicam] + CCCCNC(=O)OCC#CI [3-iodo-2-propynyl butylcarbamate (IPBC)]	83.1 ± 2.1	94.08 ± 0.1
CN(C)CCc1c[nH]c2ccc(C[C@H]3COC(=O)N3)cc12 [Zolmitriptan] + CCCCNC(=O)OCC#CI [3-iodo-2-propynyl butylcarbamate (IPBC)]	93.2 ± 4	96.3 ± 4
C=CCN1CC[C@]23c4c5ccc(O)c4O[C@H]2C(=O)CC[C@@]3(O)[C@H]1C5 [Naloxone hydrochloride] + CCCCNC(=O)OCC#CI [3-iodo-2-propynyl butylcarbamate (IPBC)]	98.2 ± 3.5	101 ± 3.5
C[C@]12CC[C@H]3[C@@H](CCC4=CC(=O)CC[C@@H]43)[C@@H]1CC[C@@H]2O [Nandrolone] + CCCCNC(=O)OCC#CI [3-iodo-2-propynyl butylcarbamate (IPBC)]	61.2 ± 3.3	83.7 ± 4.8
Cc1noc(NS(=O)(=O)c2ccc(N)cc2)c1C [Sulfisoxazole] + CCCCNC(=O)OCC#CI [3-iodo-2-propynyl butylcarbamate (IPBC)]	77.7 ± 2.7	91.1 ± 1.4
CC1CS(=O)(=O)CCN1/N=C/c1ccc([N+](=O)[O-])o1 (stereo not given) [Nifurtimox] + CCCCNC(=O)OCC#CI [3-iodo-2-propynyl butylcarbamate (IPBC)]	91.5 ± 12	91.9 ± 6.9
COc1ccc(C(=O)c2ccccc2)c(O)c1 [Oxybenzone] + CCCCNC(=O)OCC#CI [3-iodo-2-propynyl butylcarbamate (IPBC)]	45.3 ± 4.9	71.1 ± 6.1
Cc1cccc(C)c1NC(=O)C1CCCCN1C (stereo not given) [Mepivacaine hydrochloride] + CCCCNC(=O)OCC#CI [3-iodo-2-propynyl butylcarbamate (IPBC)]	91.3 ± 3.3	96.3 ± 4

Compound	growth yield (40 h) [%]	growth yield (72 h) [%]
COc1ccccc1O [Guaiacol] + CCCCNC(=O)OCC#CI [3-iodo-2-propynyl butylcarbamate (IPBC)]	94.7 ± 1.6	98 ± 1.5
C[C@H](Cc1cc2c(c(C(N)=O)c1)N(CCCO)CC2)NCCOc1ccccc1OCC(F)(F)F [Silodosin] + CCCCNC(=O)OCC#CI [3-iodo-2-propynyl butylcarbamate (IPBC)]	87 ± 1.3	92.6 ± 0.94
CCCCC[C@H](O)/C=C/[C@@H]1[C@@H](C/C=C\CCCC(=O)O)[C@@H](O)C[C@H]1O [Dinoprost trometamol] + CCCCNC(=O)OCC#CI [3-iodo-2-propynyl butylcarbamate (IPBC)]	83.1 ± 1.1	94.08 ± 0.52
CC(N)C12CC3CC(CC(C3)C1)C2 (stereo not given) [Rimantadine Hydrochloride] + CCCCNC(=O)OCC#CI [3-iodo-2-propynyl butylcarbamate (IPBC)]	82.76 ± 0.16	89.04 ± 0.1
CN1CCC(=C2c3ccccc3CCc3cccnc32)CC1 [Azatadine maleate] + CCCCNC(=O)OCC#CI [3-iodo-2-propynyl butylcarbamate (IPBC)]	99.6 ± 2.4	97.43 ± 0.94
Fc1ccc(C(OCCN2CCN(CCCc3ccccc3)CC2)c2ccc(F)cc2)cc1 + CCCCNC(=O)OCC#CI [3-iodo-2-propynyl butylcarbamate (IPBC)]	13.3 ± 4.8	65.3 ± 6.4
Clc1ccc(C(OCCN2CCCCC2)c2ccccc2)cc1 (stereo not given) [Cloperastine hydrochloride] + CCCCNC(=O)OCC#CI [3-iodo-2-propynyl butylcarbamate (IPBC)]	78.6 ± 0.79	95.1 ± 2
C1CCC(C(CC2CCCCN2)C2CCCCC2)CC1 (stereo not given) [Perhexiline maleate] + CCCCNC(=O)OCC#CI [3-iodo-2-propynyl butylcarbamate (IPBC)]	40.981 ± 7.1e-15	85.27 ± 0.32
CC(=O)NS(=O)(=O)c1ccc(N)cc1 [Sulfacetamide sodic hydrate] + CCCCNC(=O)OCC#CI [3-iodo-2-propynyl butylcarbamate (IPBC)]	91.5 ± 1.3	93.7 ± 0.94
CC(=O)Oc1ccccc1C(=O)O [Acetylsalicylic acid] + CCCCNC(=O)OCC#CI [3-iodo-2-propynyl butylcarbamate (IPBC)]	107 ± 4.9	104 ± 5.5
C=C1CC[C@@]2(O)[C@H]3Cc4ccc(O)c5c4[C@@]2(CCN3CC2CC2)[C@H]1O5 [Nalmefene hydrochloride] + CCCCNC(=O)OCC#CI [3-iodo-2-propynyl butylcarbamate (IPBC)]	104 ± 15	103 ± 8.3
C=C(C)[C@@H]1[C@H]2OC(=O)[C@@H]1[C@]1(O)C[C@H]3O[C@]34C(=O)O[C@H]2[C@]14C [Picrotoxinin] + CCCCNC(=O)OCC#CI [3-iodo-2-propynyl butylcarbamate (IPBC)]	96.3 ± 11	97.1 ± 8.2
Cc1cc(C)nc(NS(=O)(=O)c2ccc(N)cc2)n1 [Sulfamethazine sodium salt] + CCCCNC(=O)OCC#CI [3-iodo-2-propynyl butylcarbamate (IPBC)]	100 ± 14	98.5 ± 9.1
O=C(O)c1cc(-c2ccc(F)cc2F)ccc1O [Diflunisal] + CCCCNC(=O)OCC#CI [3-iodo-2-propynyl butylcarbamate (IPBC)]	57.8 ± 1.6	80.65 ± 0.32
Clc1ccc2c(c1)CCc1cccnc1C2=C1CCNCC1 [Desloratadine] + CCCCNC(=O)OCC#CI [3-iodo-2-propynyl butylcarbamate (IPBC)]	56.2 ± 0.64	89.7 ± 1.4
CC[C@]12CCCN3CCc4c(n(c5ccccc45)[C@@](O)(C(=O)OC)C1)[C@@H]32 [Vincamine] + CCCCNC(=O)OCC#CI [3-iodo-2-propynyl butylcarbamate (IPBC)]	86.2 ± 1.4	91 ± 1.7
Cc1cc(NS(=O)(=O)c2ccc(N)cc2)no1 [Sulfamethoxazole] + CCCCNC(=O)OCC#CI [3-iodo-2-propynyl butylcarbamate (IPBC)]	45.6 ± 1.1	80 ± 1.6
O=c1[nH]c2ccccc2n1C1CCN(CCCC(c2ccc(F)cc2)c2ccc(F)cc2)CC1 [Pimozide] + CCCCNC(=O)OCC#CI [3-iodo-2-propynyl butylcarbamate (IPBC)]	111 ± 8.3	136 ± 2.7
CC[N+](C)(CC)CCOC(=O)C1c2ccccc2Oc2ccccc21 [Methantheline bromide] + CCCCNC(=O)OCC#CI [3-iodo-2-propynyl butylcarbamate (IPBC)]	82 ± 1.9	88.5 ± 2.1
C[C@H](CS)C(=O)N1CCC[C@H]1C(=O)O [Captopril] + CCCCNC(=O)OCC#CI [3-iodo-2-propynyl butylcarbamate (IPBC)]	90.1 ± 1.1	90.1 ± 1.1
